697 NFkB inh: lowers PMA/ionomycin-induced NF-kB signal in 697 B cells; 697 B-cell NF-kB luciferase reporter, 16 h; inhibition, % at 4 µM; 330,000 tested, 0.33% active; AID 435022; in the data active means inhibition above about 35%
Jurkat NFkB inh: inhibitors of the PMA/ionomycin-induced NF-kB reporter in Jurkat cells. PMA/ionomycin-induced NF-kB luciferase reporter, luminescence. inhibition, % at 4 µM. 330,000 tested, 0.53% active. AID 435003; in the data active means inhibition above about 50%
Gli-Sufu block: blocks Gli-Sufu signaling in a luciferase reporter. Sufu-KO-LIGHT fibroblasts, Gli luciferase reporter luminescence. inhibition, % at 5 µM. 340,000 tested, 0.74% active. AID 588413;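 active means inhibition above about 55%, limit read from the data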;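 further: 0% = DMSO-treated cells and 100% = wells with medium but no cells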
Beta apoptosis: beta cell apoptosis inhibition; INS-1E cytokine-induced death, ATP luminescence, 48 h; percent of positive-control rescue, neutral wells zero; protection from apoptosis, % (test concentration not listed); 300,000 tested, 0.8% active;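 active means Every replicate reaches about 75%, or at least half do and their mean reaches it too, limit read from the data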;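 further: 0% = cytokine-treated negative control wells and 100% = positive control rescue; higher means more ATP so stronger rescue from cytokine killing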
Gli antag conf: Gli-SUFU antagonism confirmation, single concentration | Sufu-KO-LIGHT cells, Gli luciferase reporter, luminescence | shares compounds with Gli-Sufu block | AID 602428 | 2,500 tested, 40% active | inhibition, % at 5 µM;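 active means mean inhibition at 5 µM reaching about 45%, limit read from the data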;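 further: plate controls were DMSO-treated cells for no effect and wells lacking cells for full effect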
SufuKO cytotox: cytotoxic in Gli-SUFU antagonist counter-screen; shares compounds with Gli-Sufu block; Sufu-KO-LIGHT cells cytotoxicity, ATP luminescence; cytotoxicity, % at 5 µM; 2,500 tested, 32% active; AID 651994;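 active means mean cytotoxicity at 5 µM above about 25%, limit read from the data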;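 further: cells exposed to compound overnight for roughly 16 to 18 hours; plate controls were DMSO wells with cells for no effect and medium without cells for full effect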
Wnt3a cs: Wnt3a reporter inhibition counter-screen; shares compounds with Gli-Sufu block; Wnt-LIGHT cells, Wnt3a-driven luciferase reporter, luminescence; inhibition, % at 6.25 µM; 2,500 tested, 20% active; AID 651995;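 active means mean inhibition above about 25%, limit read from the data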
* marks the source's active call; other numbers are inactive results; . = no result given. This is a sample that favours compounds with a hit; in the whole collection about 1.8% have one here.

SMILES | 697 NFkB inh | Jurkat NFkB inh | Gli-Sufu block | Beta apoptosis | Gli antag conf | SufuKO cytotox | Wnt3a cs
COc1ccc(S(=O)(=O)N2CCc3ccccc32)cc1C(=O)N(CC(C)C)C1CCS(=O)(=O)C1 (stereo not drawn) | -3 | -2 | 2 | . | . | . | .
CC12CCC(C(=O)Nc3cccc(NC(=O)C45CCC(C)(C(=O)O4)C5(C)C)n3)(OC1=O)C2(C)C | 18 | -10 | 0 | 3 | . | . | .
COc1ccc(OCC(=O)NCC(c2cccs2)N2CCOCC2)cc1 (stereo not drawn) | 6 | 9 | -4 | -1 | . | . | .
Cc1ccc(NC(=O)/C(C#N)=C/c2cn(CC(=O)NCc3ccco3)c3ccccc23)cc1C | 9 | -22 | 2 | 22 | . | . | .
CCCC(=O)NC(c1ccco1)c1cc([N+](=O)[O-])c2cccnc2c1O (stereo not drawn) | 5 | 10 | -3 | -8 | . | . | .
COc1ccc(NC(=O)Nc2ccc(N(C)C)cc2)cc1 | -98 | -114 | -80 | 10 | . | . | .
CCOc1ccc2c(c1)sc1nc(C(=O)OC)cc(=O)n12 | 21 | 15 | 4 | -3 | . | . | .
COc1ccc(/C=N/NC(=O)c2nc(-c3ccccc3)cc(-c3ccccc3)n2)cc1O | -14 | -12 | 55* | 15 | 1 | 7 | -73
CC(C)N(C(=S)Nc1cccc(S(=O)(=O)N(C)C)c1)c1ccccc1 | -9 | -2 | 55 | -7 | 12 | 1 | -27
O=C(NCC1CCCO1)Nc1ccc(Cl)cc1 (stereo not drawn) | -16 | -36 | -1 | -4 | . | . | .
CCCCOC(=O)c1[nH]c2c(c1C)C(=O)CC(c1cc(OC)c(OC)c(OC)c1)C2 (stereo not drawn) | 19 | 36 | 52 | 75* | 60* | 24 | 12
Cc1nn(-c2ccccc2)c(N)c1Sc1ccc([N+](=O)[O-])cc1 | 24 | 6 | -1 | -12 | . | . | .
COc1ccc(Br)cc1CNC(=O)Cc1cccs1 | 7 | 21 | -20 | 2 | . | . | .
Cc1ccc(NC(=O)/C=C/c2ccc([N+](=O)[O-])s2)c(C)c1 | . | . | 72* | 106* | 37 | 5 | 90*
CCS(=O)(=O)c1nc(S(=O)(=O)c2ccc(C)cc2)c(N2CCOCC2)s1 | -4 | -5 | 54 | 2 | 21 | 15 | 7
COc1cc2c(c(OC)c1OC)-c1ccc(SC)c(=O)cc1C(N)CC2 (stereo not drawn) | . | . | 56* | . | 55* | 63* | -3
COc1ccc(NC(=O)c2cccc(N3C(=O)C4C5C=CC(C6CC56)C4C3=O)c2)c(OC)c1 (stereo not drawn) | -24 | 3 | 56* | -9 | 29 | -3 | 9
COc1ccc(NC(=O)c2ccc(OC(F)F)cc2)cc1Cl | -100 | -137 | -116 | 2 | . | . | .
C=CCn1c(SCC(=O)N2c3ccccc3Sc3ccccc32)nnc1-c1ccco1 | 15 | 19 | 0 | 0 | . | . | .
CCOc1ccccc1NC(=O)CCn1ccnc1 | 8 | 0 | 58* | 3 | 15 | 19 | -6
O=C(Nc1cccc(Cl)c1N1CCCC1)c1ccc([N+](=O)[O-])o1 | -10 | -10 | -7 | 2 | . | . | .
Cn1c(=O)cc2c3c(c(N4CCCCC4)ccc31)C(=O)c1ccccc1-2 | 12 | 7 | 9 | 5 | . | . | .
COCCNC(=O)C12CC3CC(CC(Cl)(C3)C1)C2 | -9 | -15 | 52 | -6 | 31 | 0 | 6
Nc1nc(N2CCN(C(c3ccccc3)c3ccccc3)CC2)n[nH]1 | 13 | 8 | 66* | . | 31 | 22 | -15
CCc1nn(CCCC(=O)NCc2ccccc2Br)c(=O)c2cc3occc3n12 | -11 | -1 | 82* | 1 | 25 | 3 | -4
SMILES | 697 NFkB inh | Jurkat NFkB inh | Gli-Sufu block | Beta apoptosis | Gli antag conf | SufuKO cytotox | Wnt3a cs
CC(C)OCCCNC(=O)c1ccc(CS(=O)(=O)c2cccc(C(F)(F)F)c2)o1 | 1 | 15 | 54 | -3 | 19 | 19 | -4
O=[N+]([O-])c1ccc(O)c(-c2nc(-c3ccccc3)c(-c3cccs3)[nH]2)c1 | -8 | 12 | 52 | 49 | 70* | 11 | 67*
CC1(C)CC(=O)C(C=NCCCN2CCOCC2)=C(O)C1 | 19 | -3 | 0 | -1 | . | . | .
COc1ccc2nc(-c3ccccn3)[nH]c2c1 | -116 | -115 | -62 | 8 | . | . | .
COCCN(Cc1cn(C)nc1-c1ccc(Oc2ccccc2)cc1)C(C)C | -20 | 11 | 57* | . | 17 | 15 | -61
COC(=O)C1Cc2c([nH]c3ccccc23)C(C(C)C)N1 (stereo not drawn) | 9 | -8 | 10 | 2 | . | . | .
COC(=O)c1ccc(=O)n(-c2ccc(OC)cc2)c1 | 13 | -9 | 76* | -9 | 20 | 2 | -1
NC[C@H](Cc1ccccc1)NCCCCC1CCCCC1 | -5 | 6 | -6 | -2 | . | . | .
COc1ccc2nc3n(c(=O)c2c1)-c1ccccc1C(=O)NC3Cc1ccccc1 (stereo not drawn) | -7 | -6 | . | -3 | . | . | .
O=[N+]([O-])c1ccc(/C=N/N/C(=N/c2ccccn2)c2ccccn2)cc1 | -69 | -74 | -22 | 0 | . | . | .
O=C1C=C(c2ccc3c(c2)oc2ccccc23)C[C@@H](c2ccc(Cl)cc2)C1 | 16 | -11 | 8 | 0 | . | . | .
COc1cc(OC)c(OC)cc1/C=N/n1c(COc2ccccc2)n[nH]c1=S | -16 | -17 | 57* | 11 | 25 | 18 | -21
COC(=O)C1=C[C@@H](C(=O)OC)C2C3=C(C(=O)C24CCCCC4)[C@H](C)n2c(=O)n(C)c(=O)n2[C@@H]3C1 (stereo partly drawn) | -45 | -40 | 6 | -1 | . | . | .
CCOC(=O)c1cc(CC)sc1NC(=O)c1cc(OCC)c(OCC)c(OCC)c1 | -7 | 6 | 99* | 11 | 27 | 6 | -17
C/C=C(\C)C(=O)N1CC2(CC(c3cccc(NC(=O)COc4ccc(Cl)cc4)c3)=NO2)C[C@@H]1C(N)=O (stereo partly drawn) | 26 | -2 | -1 | 1 | . | . | .
CCOCCCNC(=O)C(NC(=O)c1ccc(NC(C)=O)cc1)c1ccc(C)cc1 (stereo not drawn) | -2 | 2 | 96* | -6 | 14 | 1 | 4
CCOC(=O)/C=C/C(=O)Nc1ccc(S(=O)(=O)Nc2c(C)cc(C)cc2C)cc1 | 11 | 0 | -4 | -6 | . | . | .
CC(Oc1ccccc1)C(=O)Nc1ccc(C(N)=O)cc1 (stereo not drawn) | -4 | -7 | 52 | 0 | 19 | 4 | -10
COc1ccc(C(=O)NCCN(C)C)c2nc3ccccc3cc12 | . | . | 64* | . | 70* | 38* | -281
Cc1nc2nc(-c3cccs3)cn2nc1C | -13 | -20 | 53 | -1 | -64 | 12 | -27
Nn1c(CSc2nc3ccccc3o2)nnc1CSc1nc2ccccc2o1 | -1 | 8 | 94* | -4 | 23 | -3 | 11

Assay outcomes from PubChem BioAssay.
